# Inconclusive results are not listed. The source made the active and inactive calls. Calls come from the whole dose curve; as a rule, active = well fitted inhibition curve with a large enough effect; inconclusive = small, poorly fitted or top-dose-only effect; inactive = no such curve, though single readings can be large or run the other way.
# Test: Primary qHTS for small molecule stabilizers of the endoplasmic reticulum resident proteome: Secreted ER Calcium Modulated Protein (SERCaMP) assay (AID 1508630)
# Conditions: SH-SY5Y GLuc-SERCaMP (Gaussia luciferase released on ER calcium loss) secretion, thapsigargin, luminescence; series mostly up to 38.4 µM; activity change, negative = inhibition: at the top concentration
# How it was run: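 GLuc-SERCaMP-expressing SH-SY5Y cells, pretreated 16 h with compound, are challenged with thapsigargin to empty ER calcium stores; after 4 h, coelenterazine is added directly to the medium and luminescence is imaged.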
# % is set by controls: 0 for no effect and ±100 for the full control effect.
row,SMILES,"activity change, negative = inhibition"
1,CC1=C(CO)C(=O)O[C@@H]([C@@H](C)[C@H]2CC[C@H]3[C@@H]4C[C@H]5O[C@]56[C@@H](O)C=CC(=O)[C@]6(C)[C@@H]4CC[C@]23C)C1,75.3% (inactive)
2,CCC[C@H](NC(=O)C(C#N)=Cc1cccc(Br)n1)c1ccccc1,410% (inactive)
3,Cc1cc(Nc2cc(N3CCN(C)CC3)nc(C=Cc3ccccc3)n2)n[nH]1,1.22% [at 76.3 µM] (inactive)
4,CC=CC1=C(C(=O)O)N2C(=O)[C@H](NC(=O)[C@H](N)c3ccc(O)cc3)[C@@H]2SC1,143% (inactive)
5,Nc1ccn([C@@H]2O[C@H](CO)[C@H](O)C2(F)F)c(=O)n1,55.3% (inactive)
6,O=C(C=Cc1c(C(=O)O)[nH]c2cc(Cl)cc(Cl)c12)Nc1ccccc1,1.76% (inactive)
7,CCCCN1CCC(CNC(=O)c2c3n(c4ccccc24)CCCO3)CC1,0% (inactive)
8,O=C(C=Cc1cccc(S(=O)(=O)Nc2ccccc2)c1)NO,142% [at 76.3 µM] (inactive)
9,COc1cc(=C2C=c3ccccc3=N2)[nH]c1=Cc1[nH]c(C)cc1C,356% (inactive)
10,COc1ccc(CC2SC(=O)NC2=O)cc1C(=O)NCc1ccc(C(F)(F)F)cc1 (centres undefined),0% (inactive)
11,CC1(C)OC2=C(C(=O)c3ccccc3C2=O)[C@H](NCc2ccccc2)[C@H]1O,42.4% (inactive)
12,COc1cc2ncnc(Nc3ccc(F)c(Cl)c3)c2cc1NC(=O)C=CCN1CCCCC1,97.8% (inactive)
13,C[C@H]1C[C@@H]2[C@@H]([C@@H](O)C[C@@]3(C)[C@H]2CC[C@]3(O)C(=O)CO)[C@@]2(C)C=CC(=O)C=C12,49.5% (inactive)
14,COC(=O)[C@]12CCC(C)(C)C[C@@H]1[C@@H]1C(=O)C=C3[C@@]4(C)C=C(C#N)C(=O)C(C)(C)[C@@H]4CC[C@@]3(C)[C@]1(C)CC2,44.6% (inactive)
15,Cc1cccc(C=NNc2cc(N3CCOCC3)nc(OCCc3ccccn3)n2)c1,0% (inactive)
16,O=C(C=Cc1cccnc1)NCCCCC1CCN(C(=O)c2ccccc2)CC1,-60.9% (inactive)
17,CC(NCc1ccc2c(c1)nc(NC(=O)c1ccc(-c3cn[nH]c3)s1)n2CC(C)(C)O)C(C)(C)C (centres undefined),228% (inactive)

row,SMILES,"activity change, negative = inhibition"
1,C=C1C(=CC=C2CCCC3(C)[C@@H]([C@H](C)C=CC=CC(O)(CC)CC)CC[C@@H]23)C[C@@H](O)C[C@@H]1O (some centres undefined),36.1% (inactive)
2,COc1cc(C(C)C)c2c(c1)S(=O)(=O)N(COc1cc(=O)n3cccc(OCCN4CCCCC4)c3n1)C2=O,0% (inactive)
3,CC(=O)SC[C@@H](C)C(=O)N1CCC[C@H]1C(=O)N[C@@H](Cc1ccccc1)C(=O)O,151% (inactive)
4,COC(=O)C[C@](O)(CCCC(C)(C)O)C(=O)O[C@@H]1C(OC)=C[C@]23CCCN2CCc2cc4c(cc2[C@H]13)OCO4,66.3% (inactive)
5,CC1(C)O[C@@H]2C[C@@H]3[C@H]4C[C@@H](F)C5=CC(=O)C=C[C@]5(C)[C@@]4(F)[C@@H](O)C[C@]3(C)[C@]2(C(=O)CO)O1,190% (inactive)
6,CCOc1cc2ncc(C#N)c(Nc3ccc(F)c(Cl)c3)c2cc1NC(=O)C=CCN(C)C,210% (inactive)
7,CC[C@H]1CN2CCc3cc(OC)c(OC)cc3[C@H]2C[C@@H]1C[C@@H]1NCCc2cc(OC)c(OC)cc21,391% (inactive)
8,Cc1[nH]c2ccccc2c1CCNCc1ccc(C=CC(=O)NO)cc1,13.2% (inactive)
9,CCC1=C[C@@H]2CN(C1)Cc1c([nH]c3ccccc13)[C@@](C(=O)OC)(c1cc3c(cc1OC)N(C)[C@@H]1[C@@](O)(C(=O)OC)[C@H](OC(C)=O)[C@]4(CC)C=CCN5CC[C@]31[C@@H]54)C2,98.4% (inactive)
10,COc1ccc(C=Cc2cc(OC)c(OC)c(OC)c2)cc1O,5.88% (inactive)
11,O=C(O)CO.[NH2-].[NH2-].[Pt+2],0% (inactive)
12,CC(=O)OCC(=O)[C@@]1(O)[C@H](C)C[C@H]2[C@@H]3C=C(C)C4=Cc5c(cnn5-c5ccccc5)C[C@]4(C)[C@@H]3[C@@H](O)C[C@@]21C,62% (inactive)
13,CN(C)CC=CC(=O)Nc1cc2c(Nc3ccc(F)c(Cl)c3)ncnc2cc1O[C@H]1CCOC1,270% (inactive)
14,Cn1c2ccccc2c2c3c(c4c5ccccc5n(CCC#N)c4c21)CNC3=O,0% (inactive)
15,CC=C1NC(=O)[C@H]2CSSCCC=C[C@H](CC(=O)N[C@H](C(C)C)C(=O)N2)OC(=O)[C@H](C(C)C)NC1=O,38.7% (inactive)
16,C1=CCOCc2cc(ccc2OCCN2CCCC2)Nc2nccc(n2)-c2cccc(c2)OCC1,425% (inactive)
17,CS(=O)(=O)N1CCN(Cc2cc3nc(-c4cccc5[nH]ncc45)nc(N4CCOCC4)c3s2)CC1,0% (inactive)

# Reference: PubChem BioAssay (NCATS)
